Data from PubChem BioAssay AID2187 (The Scripps Research Institute Molecular Screening Center, 2009).
The whole screen tested about 1,300 compounds, of which about 1,200 (92%) were called active. The set was probably picked from earlier hits. The list is a sample of the results. Unmarked numbers belong to inactive results.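 Rule for the calls: active = inhibition of the VIM-2 beta-lactamase enzyme above about 11% from the earlier first-round screen (limit read from the data); inactive = the rest.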

These molecules were tested on VIM-2 metallo-beta-lactamase (Pseudomonas aeruginosa) (assay: VIM-2 metallo-beta-lactamase inhibitors, confirmation, biochemical, epi-absorbance, hits shared with IMP-1 screen (AID 2187;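 note: 0% = VIM-2 with DMSO and 100% = buffer wells without enzyme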)). Conditions: purified VIM-2, nitrocefin hydrolysis, at 5.6 µM, stronger effect = higher value.

| Compound | inhibition |
| --- | --- |
| Cc1nc2ccccc2c2oc(C(=O)NCCCN3CCC(C)CC3)cc12 | 29.2% (active) |
| COc1nc(N=C(N)N)nc2c(C)cccc12 | 24.9% (active) |
| Cc1ccc(Cl)cc1-c1ccc(/C=N/n2cnnc2)o1 | 41.2% (active) |
| Nc1cccc2c1C(=O)N(Cc1nnc(-c3ccccc3Br)o1)C2=O | 18.7% (active) |
| CN1CCN(c2ccc(NC(=O)c3ccc4c(c3)[nH]c(=O)n4Cc3ccc(F)cc3)cc2)CC1 | 33.6% (active) |
| O=C(COc1cc2oc(=O)c3c(c2cc1Cl)CCC3)NCCCN1CCOCC1 | 34.9% (active) |
| COc1ccc(Cc2nnc(NS(=O)(=O)Cc3ccccc3)s2)cc1 | 21.1% (active) |
| CNC(=O)c1ccsc1NC(=O)c1ccc(S(=O)(=O)N2CCOCC2)cc1 | 26.7% (active) |
| Cn1c2ccccc2c(=O)c2c(O)cccc21 | 38.6% (active) |
| COC(=O)c1c(NC(=O)c2ccc(S(=O)(=O)N3CCOCC3)cc2)sc2c1CCN(C(C)C)C2 | 71.3% (active) |
| Cc1cc([N+](=O)[O-])c(-c2ccc(/C=N/n3cnnc3)o2)cc1Cl | 67.5% (active) |
| Cc1cc(C)c2nc3nc(C)cc(C)c3c(N)c2c1 | 28.1% (active) |
| CCN1CCN(C(=O)Cn2nc(C)n3c(cc4c(OC)cccc43)c2=O)CC1 | 41.4% (active) |
| Nc1nnc2c(C(F)(F)F)nc3ccccc3n12 | 21.3% (active) |
| CCCc1ccc(OCCNC(=O)c2ccco2)cc1 | 0.92% |
| CCN(CC)CCOc1ccc2c(c1)C(=NNC(=O)c1ccccn1)c1cc(OCCN(CC)CC)ccc1-2 | 43.4% (active) |
| O=C1Nc2cc(C(=O)N3CCC(N4CCCCC4)CC3)ccc2S/C1=C\c1ccccc1 | 38.5% (active) |
| CCN1CCN(CCNC(=O)c2ccc3c(c2)NC(=O)/C(=C\c2ccc(OC)c(OC)c2)S3)CC1 | 30.4% (active) |
| O=C(NCCCN1CCOCC1)c1cnn2c(-c3ccccc3)cc(-c3ccccc3)nc12 | 45.4% (active) |
| COc1cc(-c2nn3c(-c4cccc(C)c4)nnc3s2)cc(OC)c1OC | 22.1% (active) |
| CCOc1cc(/C=C2\SC(N3CCCCC3)=NC2=O)ccc1O | 19% (active) |
| Cn1c(-c2sccc2OCc2cccc(C(F)(F)F)c2)n[nH]c1=S | 37.3% (active) |
| O=C(NC(=S)Nc1ccccc1C(=O)O)c1ccc(-c2ccc(Br)cc2)o1 | 8.47% (active) |
| CC1CCCC(C)N1CCCNC(=O)c1cc2c(=O)n(C)c3ccccc3c2n1C (configuration not stated) | 29.3% (active) |
| COc1cc(/C=N/Nc2nn3cnnc3c3ccccc23)cc(OC)c1OC | 53.9% (active) |
| Cc1cccn2c(=O)c(C=O)c(Nc3ccc(S(N)(=O)=O)cc3)nc12 | 26.6% (active) |

| Compound | inhibition |
| --- | --- |
| Cc1cc(-c2ccc(/C=N/n3cnnc3)o2)c([N+](=O)[O-])cc1C | 69.9% (active) |
| COc1cc(NC(=O)C2=C(C)OCCS2)c(Cl)cc1C(=O)NCCN1CCN(C)CC1 | 34.3% (active) |
| COC(=O)c1ccc(-c2noc(CN(Cc3ccccn3)CC3CCCO3)n2)cc1 (configuration not stated) | 26.8% (active) |
| CN(C)CCNc1ccc(-c2n[nH]c(=O)c3ccccc23)cc1[N+](=O)[O-] | 84.4% (active) |
| COc1ccc(-c2nn3c(-c4ccccc4)nnc3s2)cc1OC | 34.6% (active) |
| Fc1ccc(-c2ccc(CNCc3ccccn3)o2)cc1Cl | 54.3% (active) |
| Cc1ccc2nc(C)c3c(c2c1)N(c1ccccc1)CC3 | 25.2% (active) |
| CCC1CCCCN1CCCNC(=O)c1cc2c(Cl)nc3ccccc3c2s1 (configuration not stated) | 32.2% (active) |
| CCOC(=O)N1CCN(C(=O)C2CCN(c3ncnc4c3sc3cccc(F)c34)CC2)CC1 | 22% (active) |
| NC(=O)C1CCN(C(=O)COc2ccc3c4c(c(=O)oc3c2)CCC4)CC1 | 22.5% (active) |
| CC(NS(=O)(=O)c1ccccc1)c1n[nH]c(=S)n1-c1ccccc1 (configuration not stated) | 28.1% (active) |
| CCc1cc(=O)oc2cc(C)cc(OCC(=O)N3CCC[C@@H]3C(=O)O)c12 | 19.7% (active) |
| CCN(CC)c1ccc2cc(C(N)=O)/c(=N\NC(=O)c3ccncc3)oc2c1 | 37.4% (active) |
| COc1ccc(Nc2cc(C)nc(-n3nc(C)cc3C)n2)cc1 | 25.1% (active) |
| COc1ccc(CCn2c(=N)c(C(=O)NCC3CCCO3)cc3c(=O)n4cccc(C)c4nc32)cc1OC (configuration not stated) | 27.6% (active) |
| Cc1cc(NCc2ccco2)n2c(nc3ccccc32)c1C#N | 53% (active) |
| CCOc1cc(/C=C2\SC(N3CCCC(C)C3)=NC2=O)ccc1O (configuration not stated) | 20.7% (active) |
| Clc1cc(-c2ccc(/C=N/n3cnnc3)o2)ccc1Br | 57% (active) |
| CCOCCCNc1c(CC)c(C)c(C#N)c2nc3ccccc3n12 | 20.6% (active) |
| CC(=O)c1ccc(-c2ccc(Cn3c(C)nc4cc(N)c(C)nc43)cc2)cc1 | 26.6% (active) |
| Cn1c(=O)c2c(nc(N3CCOCC3)n2CCNC2=NCCC2)n(C)c1=O | 28% (active) |
| CC(C)(C)CC(=O)Nc1nnc(SCC(=O)NCc2cccs2)s1 | 27.4% (active) |
| C=CCn1c(-c2ccccc2OCC)n[nH]c1=S | 24.7% (active) |
| COc1ccc(/C=N/N(C)C2=NS(=O)(=O)c3ccccc32)cc1OC | 20.6% (active) |
| CCN1CCCC1CNC(=O)c1cc2c(=O)n(C)c3ccccc3c2n1C (configuration not stated) | 32.5% (active) |
| O=c1[nH]c(-c2ccccc2)c(-c2ccccc2)[nH]1 | 45.7% (active) |
